Measured values from PubChem BioAssay (NCI).
Compounds without any hit were thinned out: in the full panel of roughly 83,000, 20% have a hit.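 For each line, cells grew in 96-well plates with the test compound present at a single concentration for 48 hours.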 Calls of active or inactive are those of the source. Rule for the calls: active = growth percent below 10; inactive = the rest.

Assays:
Assay in all cases: NCI-60 one-dose screen, 48 h (100 = growth as untreated, 0 = no growth, -100 = all killed)
Conditions in all cases: 10 µM unless noted
[1] = tested on: SK-MEL-2 melanoma
[2] = tested on: EKVX NSCLC
[3] = tested on: SN12C renal
[4] = tested on: UO-31 renal
[5] = tested on: TK-10 renal
[6] = tested on: ACHN renal
[7] = tested on: CAKI-1 renal
[8] = tested on: A498 renal
[9] = tested on: CCRF-CEM leukemia
[10] = tested on: MOLT-4 leukemia
[11] = tested on: SR leukemia
[12] = tested on: RPMI-8226 leukemia
[13] = tested on: OVCAR-8 ovarian
[14] = tested on: OVCAR-5 ovarian
[15] = tested on: OVCAR-4 ovarian
[16] = tested on: SK-OV-3 ovarian
[17] = tested on: IGROV1 ovarian
[18] = tested on: OVCAR-3 ovarian
[19] = tested on: NCI/ADR-RES ovarian
[20] = tested on: HS 578T breast

Measured: growth

N#Cc1c(-c2cccc(Cl)c2Cl)cc(-c2ccc3ccccc3c2)[nH]c1=O
active: [15] 4.49%
inactive: [1] 126% | [2] 49% | [3] 19.1% | [4] 24.6% | [5] 48.9% | [6] 40.8% | [7] 47.2% | [8] 87.5% | [9] 38.3% | [10] 71.5% | [11] 67.4% | [12] 68.3% | [13] 41.5% | [14] 77.4% | [16] 99.7% | [17] 65.1% | [18] 31.6% | [19] 42.4%

N#Cc1c(-c2cccc(O)c2O)cc(-c2ccc3ccccc3c2)[nH]c1=O
inactive: [1] 98.8% | [2] 74.5% | [3] 58.4% | [4] 55.9% | [5] 85.4% | [6] 56.4% | [7] 75.6% | [8] 82.1% | [9] 13.4% | [10] 29.9% | [11] 12.1% | [12] 60.9% | [13] 69.8% | [14] 79.5% | [15] 69.5% | [16] 77.6% | [17] 48.8% | [18] 18.9% | [19] 90.6%

N#Cc1ccc(C(=O)Nn2c(N)cc3ccccc3c2=O)cc1
inactive: [1] 104% | [2] 85.8% | [3] 89.9% | [4] 64.9% | [5] 119% | [6] 92.9% | [7] 78% | [8] 113% | [9] 94.7% | [10] 84.6% | [11] 76% | [12] 86.5% | [13] 98.1% | [14] 103% | [15] 97.4% | [16] 85.8% | [17] 92.9% | [18] 105% | [19] 98.3%

C=C1CC[C@@H]2[C@]3(C)COC(c4cn[nH]c4-c4ccc(Br)cc4)O[C@@H]3CC[C@@]2(C)[C@@H]1C/C=C1/C(=O)OCC1O (some centres not stated)
inactive: [8] 97.8% | [20] 19.1%
active: [1] -68.4% | [2] -51% | [3] -64.9% | [4] -92.1% | [5] -65% | [6] -100% | [7] -40.9% | [9] -6.18% | [10] 2.63% | [11] 3.62% | [12] 3.94% | [13] -9.48% | [14] -75.9% | [15] 8.76% | [16] -31.8% | [17] -44.9% | [18] -78.9% | [19] -40%

O=C(O)c1cccc(-c2ccc(/C=N/NC(=O)c3[nH]c4ccc(Br)cc4c3-c3ccccc3)s2)c1
active: [19] -22.5%
inactive: [1] 26.3% | [2] 35.2% | [3] 57.5% | [4] 47.9% | [5] 86.8% | [6] 44.1% | [7] 74.7% | [8] 100% | [9] 31% | [10] 45.3% | [11] 24.1% | [12] 54.2% | [13] 44.9% | [14] 112% | [15] 42% | [16] 103% | [17] 37.9% | [18] 22.3%

N#Cc1c(-c2ccccc2Cl)cc(-c2ccc3ccccc3c2)[nH]c1=O
inactive: [1] 95.4% | [2] 41.1% | [7] 25.1% | [9] 56.8% | [10] 56.1% | [11] 48.9% | [12] 61.5% | [13] 12.2% | [14] 44.1% | [16] 52.1% | [17] 48.2% | [19] 13.4%
active: [3] 0.758% | [4] 0.793% | [5] -0.132% | [6] 9.07% | [8] -29.6% | [15] -46% | [18] -7.55%

N#Cc1c(-c2ccc(Br)cc2)nc2n[nH]c(-c3ccc(Br)cc3)c2c1-c1ccc(F)cc1
inactive: [1] 109% | [2] 70.7% | [3] 85.2% | [4] 65.3% | [5] 135% | [6] 91.2% | [7] 70.1% | [8] 163% | [9] 102% | [10] 74.9% | [11] 80.7% | [12] 72.7% | [13] 101% | [14] 98.1% | [15] 96.4% | [16] 72.7% | [17] 75.1% | [18] 106% | [19] 97.2%

Cc1c(C(=O)NNC(=O)Nc2ccc(Cl)cc2)nnn1-c1ccc(Br)cc1
inactive: [1] 109% | [2] 88% | [3] 103% | [4] 75.7% | [5] 96.1% | [6] 99.7% | [7] 83.9% | [8] 99.8% | [9] 89% | [10] 83.5% | [11] 89.9% | [12] 98.7% | [13] 101% | [14] 102% | [15] 86.4% | [16] 79.6% | [17] 97.6% | [18] 116% | [19] 94.4%

Cn1cc(-c2cc(N)n3nc(-c4c[nH]c5ccccc45)cc3n2)c2cccnc21
inactive: [1] 64.5% | [2] 85.6% | [3] 12.4% | [4] 12.2% | [5] 92% | [7] 23.9% | [8] 129% | [13] 27.5% | [14] 30.2% | [15] 28.4% | [16] 89.9% | [17] 28.1% | [18] 12.6% | [20] 82.7% | [19] 27.7%
active: [6] 3.49% | [9] -21.5% | [10] -29.4% | [11] -32.9% | [12] -28.5%

CC(=O)Nc1cccc(Nc2nc(NCc3ccccc3)c3ccccc3n2)c1
active: [1] -89.2% | [2] -97.6% | [3] -90.2% | [4] -98.5% | [5] -96.7% | [6] -100% | [7] -94.8% | [8] -99.3% | [9] -13.8% | [10] -61% | [11] -45.3% | [12] -38.3% | [13] -73.6% | [14] -98.4% | [15] -73.2% | [16] -96.2% | [17] -94.1% | [18] -79.3% | [19] -65%

Cn1nc(C(F)(F)F)cc1-c1cc(Cl)c(COc2ccc(Cl)cc2)c(-c2ccc(Cl)c(C(F)(F)F)c2)c1O
active: [1] -81.6% | [2] -2.8% | [3] -51.4% | [4] -48.4% | [5] 3.16% | [6] -5.03% | [7] -15.9% | [8] -11.9% | [9] -34.3% | [10] -23.1% | [11] -32.4% | [12] -39.2% | [13] -25.6% | [14] -1.15% | [16] -14.5% | [17] 5.06% | [18] -8.73% | [19] -34.8%
inactive: [15] 13.9%

CC(C)CCNC(=O)N/C(N)=N/c1nc2ccccc2s1
inactive: [1] 86.4% | [2] 28.3% | [3] 73.6% | [4] 73.7% | [5] 88.3% | [6] 58.4% | [7] 52.1% | [8] 116% | [9] 59.1% | [10] 29.6% | [11] 34.4% | [12] 38.2% | [13] 70.7% | [14] 93% | [15] 48.7% | [16] 87.9% | [17] 76.6% | [18] 80.4% | [19] 56.6%

CCOc1ccc(-c2c(C#N)c(-c3ccc(Cl)cc3)nc3n[nH]c(-c4ccc(Cl)cc4)c23)cc1OC
active: [10] -3.16%
inactive: [1] 64% | [2] 26.6% | [3] 69.2% | [4] 33.2% | [5] 90% | [6] 53.4% | [7] 53.1% | [8] 114% | [9] 33.7% | [11] 18.8% | [12] 17.3% | [13] 79.3% | [14] 72.2% | [15] 51.2% | [16] 63.4% | [17] 62.9% | [18] 67.5% | [19] 62%

C=Cn1cc(C(=O)O)c(=O)c2cc(F)c(N3CCN(c4nccc(-c5nccs5)n4)CC3)cc21
active: [1] -83.2% | [2] -24.2% | [3] -16.8% | [4] -61.5% | [5] -13.2% | [6] -43% | [7] -37.1% | [8] -21.4% | [10] 1.77% | [11] -35.2% | [12] -24% | [13] 7.65% | [14] -25.6% | [16] -35.8% | [17] -30.3% | [18] -4.52% | [19] -39.5%
inactive: [9] 15.3% | [15] 10.7%

CC1=C(C#N)C2=NNCC(c3ccccc3)=NN2C(c2ccccc2)=C1
inactive: [1] 113% | [2] 99.7% | [3] 105% | [4] 91.2% | [5] 103% | [6] 110% | [7] 99.8% | [8] 132% | [9] 110% | [10] 114% | [11] 96% | [12] 110% | [13] 111% | [14] 114% | [15] 112% | [16] 101% | [17] 109% | [18] 111% | [20] 107% | [19] 112%

O=C(NNc1ccccc1)n1c(=O)c2ccccc2c(=O)n1-c1ccccc1
inactive: [1] 117% | [2] 91.3% | [3] 85.9% | [4] 81.5% | [5] 95% | [6] 93.7% | [7] 77.2% | [8] 101% | [9] 99.5% | [10] 91.3% | [11] 80.8% | [12] 102% | [13] 96.7% | [14] 96.1% | [15] 97.6% | [16] 85.5% | [17] 96.4% | [18] 104% | [19] 98.3%
